Screen size: about 69,000 compounds; about 950 (1.4%) showed an effect of 50% or more. Only a selection was taken, and strong results are over-represented in it overall.

This test relates to Mycobacterium tuberculosis. Kind of test: Cornell M. t heat shock assay. Also: in the data most compounds retested in dose-response had high values. It counts as functional, organism-based. Further details: dose or concentration left out as unconfirmed.
Regarding `Cc1ccsc1CN(c1nc(CCN)nc2ccccc12)C1CC1`, the “Percent Effect” value came to 91.12%. With `Cn1nnc2c1C(COCc1cccnc1)CN(Cc1ccoc1)C2.O=C(O)C(F)(F)F.O=C(O)C(F)(F)F` (centres undefined) the figure was -46.31%; with `CC(C)(C)c1cn2c(n1)C(CNCc1cnn3ccccc13)CCC2` (centres undefined), 15.66%; with `Cl.c1ccc(CN2CCNCC(Cc3cnccn3)C2)cc1` (centres undefined), -10.09%. For `CC(C)CCNC(=O)c1csc(NC2CC2)n1`, the “Percent Effect” value is 43.35%. With `COc1ccc(CN2CCc3c(nc(-c4ccccn4)[nH]c3=O)C2)cc1` the figure was 89.16%; with `CCn1c(CN(C)Cc2cnc(C)s2)nc2c(F)cccc21`, -32.12%. With `CCc1noc(CNc2c(F)cccc2-n2cccn2)n1` the figure was -3.038%; with `CCC[C@]12CN3C[C@](CCC)(CN(C1)C3c1[nH]c(=O)[nH]c(=O)c1C)C2=O` (some centres undefined), -14.28%; with `Cc1ccc(CNCc2cccc3cn[nH]c23)c(OC2CCOC2)c1` (centres undefined), 3.326%.

As for `CN(C)C(=O)COC[C@@H]1CC[C@H]2[C@H](CCN2c2ccccn2)O1.O=C(O)C(F)(F)F`, the “Percent Effect” value stood at -1.761%. With `COc1cc(N2C[C@@H]3CC[C@H](C2)N(CC2CCC2)C3=O)ncn1` the figure was -13.86%; with `CCc1cnc(N2CCC3(CCN(Cc4cccc(C)c4)C3=O)C2)nc1` (centres undefined), -25.62%; with `Cc1ccc(-c2nc(CNC(C)CCO)[nH]c2-c2ccccn2)cc1` (centres undefined), 77%. With `Cn1cc(-c2ncnc3c2CCN(CC2CCOC2)CC3)cn1.O=C(O)C(F)(F)F` (centres undefined) the figure was 17.32%; with `Cc1nnc(N2CCCC3(CN(Cc4ccc(F)cc4)CCO3)C2)o1.O=C(O)C(F)(F)F` (centres undefined), -29.82%; with `Clc1ccccc1C1(c2ccnc(-c3ncccn3)n2)CCNCC1`, -0.2715%.

`Cc1cnn(CC2CCCN2Cc2ncc(-c3ccc(F)cc3)o2)c1` (centres undefined): the “Percent Effect” value amounted to -10.3%. With `Cc1nc(CN2CCC3(CCCN(Cc4ccoc4)C3)C2=O)cs1.O=C(O)C(F)(F)F.O=C(O)C(F)(F)F` (centres undefined) the figure was -16.93%. `Cc1cc(=O)n(CC(=O)NC(C)C)c(Nc2ccc(F)c(C)c2)n1`: the “Percent Effect” value was -7.671%. With `N#CCCN(Cc1ccco1)C(=O)c1ccc(OCC2CC2)cc1` the figure was 14.1%; with `Cc1cnn(CC2CCCN2Cc2ncc(-c3ccccc3)o2)c1` (centres undefined), 61.17%; with `CCN1CCc2nc(N3CCOCC3)nc(NC(C)C)c2C1`, 8.22%. For the compound `Cc1cnc(N2CC[C@H]3[C@@H]2CCC(=O)N3c2ccccc2)nc1.O=C(O)C(F)(F)F`, the “Percent Effect” value stood at 36.02%. With `CCCc1cc(=O)[nH]c(-n2nc(-c3cccs3)cc2N)n1` the figure was 106.1%; with `COCCN1C[C@@H]2[C@@H](OC)CCN(Cc3cccs3)[C@@H]2C1.O=C(O)C(F)(F)F.O=C(O)C(F)(F)F`, -45.94%. With `Cc1ccsc1C(=O)N1CC[C@@H](N(C)C)[C@@H]1Cc1cnn(C)c1.O=C(O)C(F)(F)F` the figure was -5.648%; with `Cc1nn(C)c(Cl)c1C1CCCN1C(=O)c1ccc(C(N)=O)cn1` (centres undefined), -15.15%; with `Cc1nc(-n2nc(C3CC3)cc2NC(=O)C(C)C)[nH]c(=O)c1C`, 96.45%.

Regarding `Clc1cccc(CNC2CCN(CCc3ccncc3)CC2)c1`, the “Percent Effect” value is given as -16.56%. `CN(C)c1nc2c(c(N(C)Cc3n[nH]c4c3CCCCC4)n1)CCNC2`: the “Percent Effect” value is given as 76.86%. With `Br.Cc1ccc(N(CC(=O)c2ccc(Br)cc2)C2=NCCCCC2)cc1` the figure was 103.6%. With `CCc1oc(C(=O)N2CC[C@H]3CC[C@@H](C2)N3)cc1CN(CC)CC` the figure was -18.46%; with `CN(Cc1ccco1)Cc1cncc2c1CCN(Cc1ccoc1)C2.Cl.Cl.Cl`, -8.81%. With `Cc1cnn(CC2CCCN2Cc2noc(-c3ccccc3)n2)c1` (centres undefined) the figure was -2.457%. On to `COc1ncccc1CN1C[C@H]2C[C@@H](C(=O)NCC3CC3)N(C)[C@H]2C1.O=C(O)C(F)(F)F.O=C(O)C(F)(F)F.O=C(O)C(F)(F)F`, for which the “Percent Effect” value amounted to -0.5017%. With `CCOC(=O)C1CCN(C(=O)c2cc(Br)ccc2-n2cnnn2)CC1` the figure was 2.973%; with `O=C(CN1CCCC1Cn1cncn1)Nc1nccs1` (centres undefined), 4.576%. With `O=C(CS(=O)(=O)c1ccc(Cl)cc1)NC1CCCc2ccccc21` (centres undefined) the figure was 17.58%; with `CS(=O)(=O)N[C@@H]1CCO[C@]2(CCN(C(=O)c3cscn3)C2)C1`, -9.704%. With `CC(C)NC(=O)CC1COC2(CCN(Cc3ccsc3)CC2)C1.O=C(O)C(F)(F)F` (centres undefined) the figure was -6.674%; with `Cc1cnn(CC2CCCN2CC(=O)Nc2cc(C)nn2C)c1` (centres undefined), 19.4%.

With `c1cnn(CCN2CCOC(Cn3cccn3)C2)c1` (centres undefined), the “Percent Effect” value is -7.25%. With `O=C(c1ccon1)N1CCc2ncnc(NCc3cccnc3)c2CC1` the figure was 1.572%; with `Cl.NCc1ccc(Oc2ccc(F)c(F)c2)cc1C(F)(F)F`, 1.199%; with `O=C1c2cnc(N3CCCC3)nc2CN1CCc1ccc(Cl)cc1`, 5.842%. With `CCc1cc2cc(OC)c(OC)cc2nc1SCCN1CCCCC1.Cl` the figure was -12.6%; with `c1cnc(-c2nc(CNCCn3cccn3)cs2)nc1`, -0.9429%; with `CNc1cncc(C2CCCN2S(=O)(=O)c2ccccc2)n1` (centres undefined), -16.46%. With `Cc1ccccc1C(=O)N1CC[C@@H](N(C)C)[C@@H]1Cc1cnn(C)c1.O=C(O)C(F)(F)F` the figure was -16.62%; with `O=C(c1ccc2[nH]ccc2c1)N1CCn2cnc(COCC3CC3)c2C1`, 54.29%; with `CSCCC(O)C(=O)N1CCN(Cc2cccc(Cl)c2)CC1` (centres undefined), 31.13%. On to `O=C(CN1CCCC(Cn2cncn2)C1)Nc1cccnc1` (centres undefined), for which the “Percent Effect” value is 9.071%. With `CS(=O)(=O)N1C[C@H]2CC[C@@H]1CN(Cc1ccncc1)C2` the figure was -0.4425%; with `COc1cccc(CN(C)Cc2ccccc2C#N)c1OC`, -6.46%. With `CCOCC1CN(C(=O)N(C)C)Cc2nnn(CC3CC3)c21` (centres undefined) the figure was 1.23%; with `CC(NCCn1cccn1)c1ccccc1F` (centres undefined), -16.32%. With `COCC(=O)NCc1cc(=O)n2c(n1)CN(CC1CC1)CCC2.O=C(O)C(F)(F)F` the figure was 0.2802%; with `Cn1ccc(-c2cc(C(=O)N3CCC(O)CC3)c3ccccn23)n1`, 65.18%.

As for `O=C(O)c1cc(/C=C/c2ccccc2)ncn1`, the “Percent Effect” value turned out to be -25.85%. As for `Cc1cc(N2CCC(CO)(CC3CCCCO3)CC2)nc2ccccc12` (centres undefined), the “Percent Effect” value is recorded as 3.069%. With `O=C(O)C(F)(F)F.O=C([C@@H]1CCO[C@@H]2CCN(CCc3ccccc3)C[C@@H]21)N1CCCC1` the figure was -24.53%; with `CCCn1ncc(-c2ccnc(NC3CC(C)(C)NC(C)(C)C3)n2)c1C`, -32.44%; with `CCSCCn1cc(-c2nccs2)nn1`, 12.13%. With `NC(=O)NC(=O)CCN1CCN(c2nccs2)CC1` the figure was 101.5%; with `O=C1c2c(O)cc(O)cc2O[C@@H](c2ccc(O)cc2)[C@@H]1O`, 53.66%. With `c1cnnc(N2CCCC2CNc2nc3ccccc3o2)c1` (centres undefined) the figure was -7.44%; with `CNC(=O)COC1COC2(CCN(Cc3ccncc3F)CC2)C1.O=C(O)C(F)(F)F` (centres undefined), 44.76%; with `Fc1ccc(CN2CCC3(CC2)CC(c2cccnc2)CO3)cc1.O=C(O)C(F)(F)F.O=C(O)C(F)(F)F` (centres undefined), -26.17%.

On to `CN1CCN(c2nc(-c3cnn(C)c3)cs2)CC1`, for which the “Percent Effect” value is -2.615%. With `Cl.O=C(C1CCC1)N1C[C@@H](c2ccsc2)[C@@H]2CN(C3CCCCC3)CC[C@@H]21` the figure was -50.24%. With `O=C(NCc1ccc(F)cc1)C1CCCN(c2ccc3nncn3n2)C1` (centres undefined) the figure was -16.16%; with `Cc1ccc(CCNc2ncnc3sc4c(c23)CCNC4)o1`, 98.95%; with `CN(CCc1cccc2ccccc12)Cc1nc(N)nc(N(C)C)n1`, 75.75%. With `O=C1c2cnc(N3CCOCC3)nc2CN1C1CCS(=O)(=O)C1` (centres undefined) the figure was 3.438%; with `CC(C)CN1CCC2(C=C(C(=O)NC3CC3)c3ccccc32)CC1.O=C(O)C(F)(F)F`, -0.1524%; with `CN(C)CC(=O)N1CCC2(CCc3ccc(-c4ccncc4)cc32)CC1.O=C(O)C(F)(F)F.O=C(O)C(F)(F)F`, -52.11%. For the compound `COCCN1CCCC1c1nccnc1Nc1nccs1` (centres undefined), the “Percent Effect” value is -9.826%. With `O=c1oc2ccccc2n1CCCN1CCCC1c1ccc(O)cc1` (centres undefined) the figure was -35.87%.

As to `NCC1CN(c2nc(-c3ccccc3)nc3c2CCNCC3)CCO1` (centres undefined), the “Percent Effect” value amounted to 43.48%. For `OC(CN(Cc1ccccc1)Cc1ccccn1)c1cccs1` (centres undefined), the “Percent Effect” value is 66.35%. With `Cc1csc2c(N3CCNC(C(=O)Nc4ccc(F)cc4)C3)ncnc12` (centres undefined) the figure was 27.39%. With `CC(Cn1cccn1)NCc1csc(-c2ccc3c(c2)OCO3)n1` (centres undefined) the figure was 35.45%; with `COC1COC2(CCN(Cc3cccc(Cl)c3)CC2)C1.O=C(O)C(F)(F)F` (centres undefined), -14.26%. With `CC1CCN(c2cc(CCC3CCCN3)ncn2)CC1.Cl` (centres undefined) the figure was -19.69%.

Turning to `CO[C@@H]1CCN(C(=O)c2ccsc2)[C@@H]2CN(CC3CC3)C[C@@H]21.O=C(O)C(F)(F)F`, the “Percent Effect” value is recorded as 9.15%. On to `Cn1ccnc1CN1CC[C@H]2CO[C@H](CNc3ncccn3)[C@H]2C1.O=C(O)C(F)(F)F.O=C(O)C(F)(F)F.O=C(O)C(F)(F)F`, for which the “Percent Effect” value came to -17.85%. With `CCC1(O)CCCN(c2nc(-c3ccccn3)nc3c2c(C)nn3C)C1` (centres undefined) the figure was 100.9%. With `CCn1cc(NC(=O)CN2CCC(Oc3ccc(F)cc3)CC2)c(C)n1.Cl` the figure was -4.397%; with `Cc1cccc(CN2C[C@@H]3OCCN(CC(=O)N(C)C)[C@@H]3C2)c1.O=C(O)C(F)(F)F`, 42.49%; with `CCn1nc(C)c2nc(C(C)C)nc(NCCc3ccc(O)cc3)c21`, -11.29%. With `COc1coc(C(=O)Nc2nc(C)cs2)cc1=O` the figure was 66.21%; with `OCC1CCCN1c1cc(N2CCC(OC3CCCC3)CC2)ncn1` (centres undefined), 105.5%. In the case of `COc1cccc(CNCc2nc3ccccc3c(=O)[nH]2)c1`, the “Percent Effect” value was found to be 81.36%. Turning to `Cc1oc(-c2ccccc2)nc1CC(=O)NC1=NCCS1`, the “Percent Effect” value is 20.62%. With `CC(C)CCN1C[C@H]2C[C@H](C(=O)NCC(C)C)[C@@H](C1)O2.O=C(O)C(F)(F)F` the figure was 22.63%. Take `COc1ncccc1CN1C[C@H]2CCN(c3ccc(C)nn3)C[C@H]2C1.O=C(O)C(F)(F)F`: the “Percent Effect” value is reported as 16.3%.

Take `Cc1nc(CN2CCC3(CC2)CC(c2cccnc2)C(=O)N3C)cs1.O=C(O)C(F)(F)F.O=C(O)C(F)(F)F` (centres undefined): the “Percent Effect” value was determined as 40.95%. With `Cc1cc(C)n(CCCn2cncc2-c2ccc3c(c2)CC(C)N3C)n1.Cl` (centres undefined) the figure was 79.43%.

Values taken from ChEMBL document CHEMBL3988442, “University of Dundee, Small-Polar-MMV Screening Library” (2021).
